# Measurements: PubChem BioAssay (NCI)
# Values joined by “and” are separate entries in the source; they are usually repeats but may differ in a detail not shown here. Equal values may be shown once. This is part of a sample that, as a whole, favours compounds with a hit. Of some 83,000 tested, about 20% had one in any assay.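 In brief: 96-well plates, 48 h treatment, single concentration, percent growth endpoint.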 Active and inactive are the calls of the source. The calls were made as follows: active = growth percent below 10; inactive = the rest.
# What was measured:
# Experiment in all cases: NCI-60 one-dose screen, 48 h (100 = growth as untreated, 0 = no growth, -100 = all killed)
# Details in all cases: 10 µM unless noted
# SR leukemia = test system: SR leukemia
# RPMI-8226 leukemia = test system: RPMI-8226 leukemia
# OVCAR-8 ovarian = test system: OVCAR-8 ovarian
# OVCAR-5 ovarian = test system: OVCAR-5 ovarian
# OVCAR-4 ovarian = test system: OVCAR-4 ovarian
# SK-OV-3 ovarian = test system: SK-OV-3 ovarian
# IGROV1 ovarian = test system: IGROV1 ovarian
# OVCAR-3 ovarian = test system: OVCAR-3 ovarian
# HS 578T breast = test system: HS 578T breast
# NCI/ADR-RES ovarian = test system: NCI/ADR-RES ovarian
SMILES,growth (SR leukemia),growth (RPMI-8226 leukemia),growth (OVCAR-8 ovarian),growth (OVCAR-5 ovarian),growth (OVCAR-4 ovarian),growth (SK-OV-3 ovarian),growth (IGROV1 ovarian),growth (OVCAR-3 ovarian),growth (HS 578T breast),growth (NCI/ADR-RES ovarian)
CS(=O)(=O)Nc1cc(-c2ccc3ncnc(Nc4ccc(F)c(Cl)c4)c3c2)cnc1Cl,0.546% (active),-24% (active),15.8% (inactive),15.3% (inactive),17.6% (inactive),-19.6% (active),-14.1% (active),-22.6% (active),-11.5% (active),34.2% (inactive)
N=c1ccccn1CCO,87.7% (inactive),98.3% (inactive),104% (inactive),99% (inactive),122% (inactive),100% (inactive),112% (inactive),121% (inactive),110% (inactive),116% (inactive)
Cc1n(Cc2ccc3ccccc3c2)c(Cl)c(Cl)[n+]1Cc1ccc2ccccc2c1,6.73% (active),-16.8% (active),19.1% (inactive),51.1% (inactive),3.21% (active),65.5% (inactive),-8.24% (active),5.54% (active),46.6% (inactive),98.8% (inactive)
COc1ccc(Nc2nn3c(SCC(=O)c4ccc(C)cc4)nnc3s2)cc1,68.9% (inactive),98% (inactive),94.8% (inactive),99.3% (inactive),108% (inactive),79.2% (inactive),91.4% (inactive),110% (inactive),92.2% (inactive),104% (inactive)
NC1=CC(=O)c2cccnc2C1=O,-27% (active),-25.7% (active),-5.58% (active),-70.8% (active),-84.5% (active),58% (inactive),-53.7% (active),-1.02% (active),-10.3% (active),1.37% (active)
O=C1/C(=C/c2ccccc2)CN(C(=O)C(Cl)Cl)C/C1=C\c1ccccc1,-4.98% (active),-25.6% (active),10.7% (inactive),31.7% (inactive),29.7% (inactive),90.2% (inactive),-25.1% (active),-52.7% (active),4.17% (active),13.5% (inactive)
CCOc1ccc(N2C(N)=NC(N)=NC2(C)C)cc1,5.52% (active) and 92.7% (inactive),-4.32% (active) and 90% (inactive),25.8% (inactive) and 91.2% (inactive),55.6% (inactive) and 100% (inactive),42.4% (inactive) and 108% (inactive),15.7% (inactive) and 80.1% (inactive),45.7% (inactive) and 80.8% (inactive),-35.8% (active) and 107% (inactive),35.9% (inactive) and 96% (inactive),9.74% (active) and 101% (inactive)
COC(=O)c1nc(-c2ccccc2)oc1S(=O)(=O)N(C)CCO,8.68% (active),42.4% (inactive),85.6% (inactive),82.5% (inactive),77.4% (inactive),89.8% (inactive),69.2% (inactive),34.7% (inactive),99.5% (inactive),97.2% (inactive)
COc1ccc(/C=C/C(=O)c2cc3c(N)c(C(=O)Nc4ccccc4Cl)sc3nc2C)cc1,53.1% (inactive),53% (inactive),40.3% (inactive),79% (inactive),-13% (active),58.5% (inactive),26.9% (inactive),21.1% (inactive),10.3% (inactive),42.9% (inactive)
CN1CCN(CCNC(=O)c2cccc(CN3c4cccc5c4C(=Cc4cccnc43)N(C)C5=O)c2)CC1,33.5% (inactive),2.26% (active),40.8% (inactive),42% (inactive),37.4% (inactive),18.2% (inactive),18.6% (inactive),34.3% (inactive),-6.06% (active),80.9% (inactive)
O=C(NNc1ccccc1)c1ncc[nH]1,104% (inactive),53.5% (inactive),80.9% (inactive),65.3% (inactive),48.4% (inactive),81.2% (inactive),71.1% (inactive),64.3% (inactive),89.2% (inactive),78.6% (inactive)
O=C([C@H]1C[C@H]1c1ccc(S(F)(F)(F)(F)F)cc1)N1CCN(c2cc(Cl)ccc2C(F)(F)F)CC1,88.1% (inactive),75.8% (inactive),92.2% (inactive),95.3% (inactive),90.7% (inactive),79.1% (inactive),73.3% (inactive),100% (inactive),91.4% (inactive),95.5% (inactive)
COc1ccc(C(CC(=O)c2ccc3c(c2)OCO3)C(=O)O)cc1OC (stereo not given),116% (inactive) and 90.8% (inactive),103% (inactive) and 96.1% (inactive),107% (inactive) and 106% (inactive),118% (inactive) and 99.9% (inactive),132% (inactive) and 108% (inactive),113% (inactive) and 105% (inactive),131% (inactive) and 106% (inactive),119% (inactive) and 102% (inactive),94.8% (inactive) and 121% (inactive),106% (inactive) and 98.5% (inactive)
COc1cc(-c2nc(SCCC(C)C)nc(Nc3ccc(F)cc3)c2C#N)cc(OC)c1OC,73.1% (inactive),91.2% (inactive),40.7% (inactive),95% (inactive),2.39% (active),47.3% (inactive),69.6% (inactive),19.8% (inactive),50.1% (inactive),77.7% (inactive)
Cn1cc(-c2csc(-c3cn(CCOC(N)=O)c4ccccc34)n2)c2cccnc21,20.3% (inactive),74.1% (inactive),89.4% (inactive),104% (inactive),102% (inactive),95.2% (inactive),77.7% (inactive),94.9% (inactive),92.6% (inactive),82.9% (inactive)
Cc1cccc(-c2nnc(SCC(=O)Nc3ncc(Cc4ccccc4)s3)n2N2C(=O)CSC2=S)c1,44.8% (inactive),77.2% (inactive),24.7% (inactive),72.7% (inactive),-14.9% (active),87.2% (inactive),50.5% (inactive),50.8% (inactive),1.22% (active),80.2% (inactive)
COC(=O)c1nc(-c2ccc(C)cc2)oc1Sc1ccc(C)cc1,76.1% (inactive),81.4% (inactive),98.5% (inactive),97.8% (inactive),101% (inactive),92.1% (inactive),110% (inactive),108% (inactive),108% (inactive),108% (inactive)
CCOC(=O)c1c(-c2ccc(C)cc2)c(C#N)c(=O)n(-c2cccc(C(F)(F)F)c2)c1N,102% (inactive),104% (inactive),103% (inactive),93% (inactive),106% (inactive),108% (inactive),107% (inactive),106% (inactive),105% (inactive),109% (inactive)
C/C(=C(\c1ccc(OCCN2CCOCC2)cc1)c1ccc(OC(=O)C2CCCCC2)cc1)c1ccc(Cl)cc1,94.2% (inactive),44.8% (inactive),101% (inactive),95.6% (inactive),111% (inactive),96.6% (inactive),103% (inactive),97% (inactive),97.9% (inactive),98% (inactive)
O=C(/C=C/C12c3ccccc3C(c3ccccc31)C1C(=O)NC(=O)C12)c1ccncc1 (stereo not given),1.11% (active),-29.6% (active),1.79% (active),13.7% (inactive),31.8% (inactive),71.8% (inactive),9.72% (active),4.84% (active),38% (inactive),23.9% (inactive)
N#CSc1c[nH]c2ccc(/C=C/C(=O)/C=C(/C=C/c3ccc4[nH]cc(SC#N)c4c3)OB(F)F)cc12,-25.1% (active),-12.2% (active),-21.6% (active),17% (inactive),1% (active),98.4% (inactive),-55.5% (active),-52.8% (active),26.8% (inactive),10.9% (inactive)
Cc1ccc(C(=O)Nc2ccc(CN3CCN(C)CC3)c(C(F)(F)F)c2)cc1C#Cc1cnc(N)cc1C#N,-29.8% (active),-24.4% (active),-32.9% (active),12.8% (inactive),5.13% (active),-7.98% (active),-47.7% (active),-40.1% (active),-23.5% (active),-27.3% (active)
Nc1ccc(/C=N/Nc2ccnc3c(N)cccc23)c2cccnc12,-28.2% (active),-30.3% (active),-30% (active),13.9% (inactive),-51.4% (active),97.2% (inactive),88.4% (inactive),-85.5% (active),-17% (active),9.25% (active)
CC1(Cc2ccccc2)CC2=C(C(=O)O1)C(c1ccccc1)NC(=O)N2 (stereo not given),76.6% (inactive),94% (inactive),104% (inactive),81.2% (inactive),108% (inactive),98.8% (inactive),118% (inactive),109% (inactive),109% (inactive),106% (inactive)
COc1c(F)cc(-n2c(C(=O)N3CC(F)C3)cc3cccnc32)cc1F,97.1% (inactive),95.1% (inactive),102% (inactive),100% (inactive),97.1% (inactive),111% (inactive),94.4% (inactive),101% (inactive),105% (inactive),90.7% (inactive)
O=C1Nc2ccccc2/C1=C/c1cccn1CCCCCn1c2ccccc2c(=O)c2ccccc21,76.1% (inactive),22.1% (inactive),45.6% (inactive),82.6% (inactive),57.1% (inactive),90.4% (inactive),73% (inactive),70.9% (inactive),90.5% (inactive),60.9% (inactive)
